Compounds with a hit are over-represented: about 21% of the library has one in this group of screens.
Sm TGR inh: inhibitors of Schistosoma mansoni thioredoxin glutathione reductase. Q962Y6. purified TGR, DTNB reduction, TNB absorbance 405 nm. Potency, µM (titrated, usually from 114 µM), hits mostly inhibitors. hit rate 3% among 360,000; note: nearly all actives have a fitted effect of over 60% in size
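First, TGR (20 nM dispensed) and NADPH were mixed with compound. Second, a 15 min room-temperature incubation followed. Third, further NADPH and then DTNB were added to start the reaction. Finally, TNB absorbance was monitored kinetically.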
Pf growth 96h: inhibits malaria parasite growth, 96 h; Potency, µM (highest dose often 28.7 µM), most hits filed as inhibitors; P. falciparum luciferase reporter growth, 96 h; AID 504834; hit rate 6.9% among 320,000
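Delayed-death screen, second-generation endpoint: infected erythrocytes, 2% hematocrit, 0.05% parasitemia final; 96 hours at 37 C, 5% CO2; luciferase detection reagent; luminescence decrease equals reduced growth.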
Pf growth 48h: inhibits P. falciparum growth in the first generation, 48 h; P. falciparum luciferase growth in erythrocytes, 48 h; Potency, µM (top dose mostly 28.7 µM), most hits filed as inhibitors; hit rate 5.9% among 310,000; AID 504832
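Firefly luciferase activity from engineered P. falciparum reports growth; inhibitors lower the luminescent signal. Cultures contained 2% hematocrit erythrocytes at 0.1% final parasitemia.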
Shiga toxin inh: blocks Shiga toxin action in Vero cells. Vero cells, Shiga toxin protein synthesis inhibition reporter. inhibition, % at 38.7 µM. hit rate 9.2% among 290,000; in the data active = inhibition mostly above about 28%, no sharp cut-off; inactive = mostly below about 43%
NS1 function inh: influenza NS1 inhibition; Potency, µM (top dose mostly 46.1 µM); hit rate 0.4% among 270,000; calls by dose curve; note: actives are rising curves; nearly all actives have a fitted effect of over 50% in size
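Growth recovery, yeast-based: influenza A NS1 expressed in S. cerevisiae causes slow growth, and suppressors are detected by OD600. The parent strain without NS1 is used as positive control.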
CHX counter: affects cycloheximide protein synthesis inhibition readout, counter-screen. cell reporter, cycloheximide protein synthesis inhibition counterscreen. max response, %. hit rate 12% among 300,000. AID 2314; in the data active = max response mostly above about 13%, no sharp cut-off; inactive = mostly below about 14%; note: read at 38.3 µM for the half of the compounds with a filed dose
Large screens that a line does not name were inactive. Unless noted, calls come from the whole dose curve; as a rule, active = well fitted curve in the direction sought with a large enough effect; inconclusive = small, poorly fitted or top-dose-only effect, or another doubt; inactive = no such curve, though single readings can be large; an effect the other way counts as inactive or inconclusive.

O=C(CN1CCN(Cc2ccc(F)cc2)C1=O)NCc1ccc(F)cc1	none (no result: Pf growth 96h, Pf growth 48h, Shiga toxin inh, NS1 function inh, CHX counter)
Cc1cc(C)cc(NC(=O)c2ccc(N3C(=O)C4CCCCC4C3=O)cc2)c1 (stereo not drawn)	none
COc1ccc(O[C@H]2C=C[C@@H](c3ccccc3)O[C@@H]2CO/N=C(\C)CCN2CCCCc3nc(C)c(C)cc32)cc1	Pf growth 96h inconclusive, Pf growth 48h 1.65µM
CCn1ncc(NC(=S)Nc2ccc(OC)c(OC)c2)c1C(N)=O	Pf growth 96h inconclusive
Cc1ccc(C(=O)NCC(=O)NCC(=O)OCc2ccc(Cl)cc2)cc1	Pf growth 96h inconclusive
O=C(NCc1ccccc1CN1CCCC1)c1ccc(Cl)c(N2CCCC2=O)c1	Pf growth 96h inconclusive, Pf growth 48h inconclusive (no result: Shiga toxin inh, NS1 function inh, CHX counter)
CCc1sc(N(C(=O)Cc2ccccc2)c2ccccc2)nc1-c1ccccc1	Pf growth 48h 13µM (no result: Pf growth 96h)
COc1ccc(-c2nnc(SCC(=O)N3CCN(c4ccccc4)CC3)o2)cc1OC	none
Cc1ccc(S(=O)(=O)N(C)Cc2cc3ccccc3[nH]c2=O)cc1	Pf growth 96h 9.28µM, Pf growth 48h inconclusive
COc1ccc(CCn2c(=N)c(C(=O)NCC3CCCO3)cc3c(=O)n4ccccc4nc32)cc1OC (stereo not drawn)	Pf growth 96h inconclusive, Pf growth 48h inconclusive
COc1ccc(-c2nc3ccccc3c(=O)o2)cc1	CHX counter 13
CC1CCN(c2c(NCC3CCC(C(=O)NCCc4ccccc4)CC3)c(=O)c2=O)CC1 (stereo not drawn)	Pf growth 96h inconclusive
Cn1c(=O)c2c(nc(CN3CCN(C(=O)c4ccco4)CC3)n2Cc2ccc(Cl)cc2)n(C)c1=O	Sm TGR inh inconclusive, Pf growth 48h 7.38µM
COc1ccc(OC)c(NC(=O)C2CCCN2C(=O)C2CCC(C)CC2)c1 (stereo not drawn)	Pf growth 96h 9.28µM (no result: Pf growth 48h)
Cc1ccccc1C(=O)NNC(=S)NC(=O)c1cccnc1	Pf growth 96h inconclusive, Pf growth 48h inconclusive
O=C1ON=C(c2ccccc2)/C1=C/c1ccc(-c2ccccc2[N+](=O)[O-])o1	Sm TGR inh 11.2µM, Pf growth 96h 8.28µM, Pf growth 48h inconclusive
Cc1ccc(C(C(=O)NC2CCCC2)N(C(=O)Cc2cccs2)c2ccc(C)c(C)c2)o1 (stereo not drawn)	Pf growth 96h 10µM, Pf growth 48h 10µM
COC(=O)c1c(NC(NC(=O)CC(C)C)C(Cl)(Cl)Cl)sc2c1CCC2 (stereo not drawn)	Pf growth 96h 12µM, Pf growth 48h inconclusive
O=c1[nH]cnc2cc(-c3ccc(Br)cc3)sc12	Shiga toxin inh 66
CC(C)N(CCCNC(=O)C1CCN(C(=O)c2cc3sccc3n2C)CC1)Cc1ccccc1	Pf growth 96h 12µM, Pf growth 48h inconclusive
CC(C)(C)NC(=O)CSc1nc(N)c(-c2ccccc2)c(=O)[nH]1	none
CCOc1cc(C(=O)OCC(=O)Nc2ncc(Cl)c(C)c2Cl)ccc1OCC(=O)N1CCOCC1	Pf growth 96h inconclusive
O=C(CCc1nc(-c2ccccc2F)no1)Nc1cccnc1	none
O=C(NCC1CCCO1)Nc1ccc(Cl)cc1 (stereo not drawn)	Shiga toxin inh 74, CHX counter 44 (no result: Pf growth 96h)
O=C(Nc1ccc2c(c1)OCCO2)NC1(C(F)(F)F)Oc2ccccc2O1	Sm TGR inh 40µM, Shiga toxin inh 89, CHX counter 92 (no result: Pf growth 48h)
Cc1ccc2occ(/C=N/NC(=O)c3ccc(O)cc3)c(=O)c2c1	none
CC(NC(=O)c1cccc(N2CCCC2=O)c1)c1ccc2c(c1)OCCO2 (stereo not drawn)	Pf growth 96h 12µM, Pf growth 48h inconclusive
COc1ccc([C@@H]2CC(=O)c3c(O)cc(O[C@@H]4O[C@H](CO)[C@@H](O)[C@H](O)[C@H]4OC4O[C@@H](C)[C@H](O)[C@@H](O)[C@H]4O)cc3O2)cc1O (stereo partly drawn)	none (no result: Sm TGR inh, Pf growth 96h, Pf growth 48h, NS1 function inh)
OCC1(CCOc2ccccc2)CCN(Cc2ccc3c(c2)OCCO3)CC1	Pf growth 96h 12µM
COc1cc(/C=N/c2oc(-c3ccccc3)cc2C#N)ccc1O	CHX counter 19
O=[N+]([O-])c1ccccc1NCCNc1ncc(C(F)(F)F)cc1Cl	Shiga toxin inh 121, CHX counter 29
Nc1nc2c([N+](=O)[O-])cccc2s1	none (no result: Sm TGR inh)
COC(=O)C1=C(NC(=O)COc2ccc(Cl)cc2Cl)CCS1	none
COc1ccccc1-c1cc(C(=O)NCc2cccs2)no1	Pf growth 96h 3.7µM
Cc1cccc(N(Cc2ccccc2)C(=O)CSC(C)C(=O)Nc2cc(C)on2)c1 (stereo not drawn)	Pf growth 96h 10µM, Pf growth 48h inconclusive (no result: Shiga toxin inh, NS1 function inh, CHX counter)
COc1cccc(-c2ncc3ccccc3c2COC(=O)N(C)C)c1	Pf growth 96h inconclusive (no result: Shiga toxin inh, NS1 function inh, CHX counter)
